The campaign covered roughly 11,000 compounds. About 310 (2.8%) were called active. Cut-off read from the data, not from the text of the source: active = activity change below about -85%; inactive = the rest. The list comes from a sample in which actives are over-represented; it also holds similar structures and randomly drawn compounds.

The results in this text go back to PubChem BioAssay AID434970 (Sanford-Burnham Center for Chemical Genomics, 2010).

The experiment deals with intestinal alkaline phosphatase [Mus musculus]. The experiment in a line: mouse intestinal phosphatase enzyme activation – biochemical, luminescence, single concentration, confirmation (AID 434970). Particulars: purified mouse IAP, CDP-Star luminescence, 30 min, at 10 µM; activation factor: measured here: IAP activation factor, stronger effect = higher value; activity change, negative = activation: stronger effect = lower value.
Take `C=CCn1cc(CN2CCC(C(=O)Nc3cccc(-c4cccc(F)c4)c3)CC2)c(C)n1`: the activation factor is 2.94 and the activity change, negative = activation is -194% (active).

`C=C(C)c1cccc(C(C)(C)NC(=O)Nc2ccc(C(N)=O)cc2)c1`: the activation factor came to 2.18 and the activity change, negative = activation is -118% (active).

With `CC(OC(=O)c1cccs1)C(=O)NCC1CCCO1` (stereo not given), the activation factor was 1.09 and the activity change, negative = activation is -9% (inactive).

With `Cc1ccccc1NC(=O)/C(=C\c1cccs1)NC(=O)c1ccccc1`, the activation factor is 1.02 and the activity change, negative = activation was -1.5% (inactive).

As for `CCCNC(=O)c1ccc(SC)cc1OC`, the activation factor is 0.92 and the activity change, negative = activation was 8% (inactive).

Take `COc1cccc(-c2sc3cc(OC)c(OC)cc3c2-c2ccc(OCCN3CCCCC3)cc2)c1`: the activation factor worked out at 1.01 and the activity change, negative = activation was -0.55% (inactive).

Turning to `CCn1ncc(C2=NOC(C(=O)Nc3ccc(C)cc3)C2)c1C` (stereo not given), the activation factor was 1.07 and the activity change, negative = activation was -7.35% (inactive).

In the case of `CC[C@]12c3[nH]c4cc(-c5ccco5)ccc4c3CCN1C(=O)[C@@H](CC(=O)NC(C)(C)C)C[C@@H]2C(=O)N1CCN(C(=O)C2CC2)CC1`, the activation factor is 0.984 and the activity change, negative = activation is 1.6% (inactive).

As for `Cc1nn(C)cc1CNC(=O)c1cccc(Br)c1`, the activation factor was 1.12 and the activity change, negative = activation was -11.8% (inactive).

As for `CCn1nnnc1SCC(=O)Nc1cc(C)on1`, the activation factor amounted to 0.966 and the activity change, negative = activation was 3.35% (inactive).

Consider `CCOC(=O)c1c(-c2ccccc2)csc1NC(=O)COc1ccc2c(C)cc(=O)oc2c1`, for which the activation factor was 0.967 and the activity change, negative = activation was 3.3% (inactive).

Consider `CCOC(=O)C1CCN(CCC(=O)Nc2ccccc2Cl)CC1`, for which the activation factor worked out at 0.996 and the activity change, negative = activation was 0.35% (inactive).

Regarding `CCOc1ccccc1NC(=O)CN1CCC(NC(=O)Nc2ccccc2)CC1`, the activation factor worked out at 2.99 and the activity change, negative = activation was -199% (active).

Regarding `CSCCC(NC(=O)c1ccc(=O)n(C)n1)c1nc2ccccc2[nH]1` (stereo not given), the activation factor was determined as 0.931 and the activity change, negative = activation is 6.9% (inactive).

Regarding `S=C(NCCCc1ccccc1)Nc1ccccc1Cl`, the activation factor came to 1.26 and the activity change, negative = activation is -26.2% (inactive).

As for `C#CCOCCOCCOCCNc1nc(N2CCN(C(=O)CCCCCCCCCCNC(=O)[C@@H](CCSC)n3cc(CCO)nn3)CC2)nc(N2CCN(C(=O)CCCCCCCCCCNC(=O)[C@H]([C@@H](C)CC)n3cc(CCCCN=C(N)N)nn3)CC2)n1`, the activation factor turned out to be 22.1 and the activity change, negative = activation is -2110% (active).

Take `Cc1cnc(-c2nnc(N(C)C(=O)C3CCOC3)s2)cn1` (stereo not given): the activation factor worked out at 0.996 and the activity change, negative = activation was 0.45% (inactive).

For the compound `COc1ccc(NC(=O)Nc2ccc3c(c2)C(=O)N([C@H](C)CO)C[C@H](C)[C@@H](CN(C)C(=O)Nc2ccccc2)O3)cc1`, the activation factor is 1.59 and the activity change, negative = activation is -59.5% (inactive).

On to `Cc1ccc(NC(=O)NC2CCCCCCC2)cc1C`, for which the activation factor was found to be 2.56 and the activity change, negative = activation is -156% (active).

With `COc1ccc(NC(=O)N(C)C[C@H]2Oc3ccc(NC(=O)Nc4ccc(C(F)(F)F)cc4)cc3C(=O)N([C@H](C)CO)C[C@@H]2C)cc1`, the activation factor came out at 1.75 and the activity change, negative = activation is -75.5% (inactive).

As for `COc1cccc(NC(=O)NC2CCCc3ccccc32)c1` (stereo not given), the activation factor is 2.74 and the activity change, negative = activation is -174% (active).

With `Cc1ccc(S(=O)(=O)NNC(=O)C2CCN(S(=O)(=O)c3ccc(C)cc3)CC2)cc1`, the activation factor amounted to 0.962 and the activity change, negative = activation is 3.85% (inactive).

With `CC(=O)Nc1ccc(S(=O)(=O)Nc2cccc(NC(=O)C(C)(C)C)c2)cc1`, the activation factor worked out at 1.12 and the activity change, negative = activation is -11.8% (inactive).

As to `COc1ccc(N2CCN(S(=O)(=O)/C=C/c3ccccc3)CC2)cc1`, the activation factor came to 1.07 and the activity change, negative = activation was -7.05% (inactive).

For `COCCNC(=O)CN(C)S(=O)(=O)c1ccc2c(c1)OCCO2`, the activation factor was found to be 0.928 and the activity change, negative = activation is 7.15% (inactive).

`COc1ccc(S(=O)(=O)c2ccc(O)cc2)cc1`: the activation factor was determined as 0.992 and the activity change, negative = activation is 0.8% (inactive).

As for `C[C@H]1CN([C@@H](C)CO)C(=O)c2cccc(NC(=O)Nc3ccc(C(F)(F)F)cc3)c2O[C@@H]1CN(C)S(=O)(=O)c1ccc(Cl)cc1`, the activation factor was found to be 1.47 and the activity change, negative = activation is -46.7% (inactive).

Take `Cc1nn(C)cc1CNC(=O)Nc1ccc(Cl)cc1`: the activation factor was found to be 1.32 and the activity change, negative = activation was -31.6% (inactive).

Consider `C#CCOCCOCCOCCNc1nc(N2CCN(C(=O)CCCCCCCCCCNC(=O)[C@H]([C@@H](C)CC)n3cc(CCCCN=C(N)N)nn3)CC2)nc(N2CCN(C(=O)CCCCCCCCCCNC(=O)[C@H](CCCCN)n3cc(C)nn3)CC2)n1`, for which the activation factor was determined as 8.54 and the activity change, negative = activation was -754% (active).

In the case of `C[C@]12c3[nH]c4ccc(Cl)cc4c3CCN1C(=O)[C@@H](CC(=O)NCc1cccc(C(F)(F)F)c1)C[C@@H]2C(=O)N1CCCCC1`, the activation factor turned out to be 1.26 and the activity change, negative = activation was -26.2% (inactive).

For `O=C(Nc1cccc(Cl)c1)NC1CC2CCC1C2` (stereo not given), the activation factor was 2.64 and the activity change, negative = activation is -164% (active).

With `CCOc1ccc(NC(=O)CS(=O)CC(=O)NC2CCCc3ccccc32)cc1` (stereo not given), the activation factor was 1 and the activity change, negative = activation was -0.45% (inactive).

With `CCOc1ccc(CCNC(=O)c2cc(-c3ccccc3)c(N3CCOCC3)s2)cc1`, the activation factor amounted to 2.1 and the activity change, negative = activation is -110% (active).

For the compound `CCC(C)c1ccc(NC(=O)C2CC2)cc1` (stereo not given), the activation factor is 1.07 and the activity change, negative = activation is -7.35% (inactive).

As for `C#CCOCCOCCOCCNc1nc(N2CCOCC2)nc(N2CCN(C(=O)CCCCCCCCCCNC(=O)[C@H]([C@@H](C)CC)n3cc(CCCCN=C(N)N)nn3)CC2)n1`, the activation factor is 2.37 and the activity change, negative = activation is -137% (active).

On to `CCOc1ccc(NC(=O)Nc2cc(OCC(F)(F)F)cc(OCC(F)(F)F)c2)cc1`, for which the activation factor turned out to be 2.08 and the activity change, negative = activation is -108% (active).

For `Cc1ccc(OCCn2cnc3c(N)ncnc32)cc1`, the activation factor came to 0.932 and the activity change, negative = activation was 6.8% (inactive).

For the compound `CC(=O)c1ccc(NC(=O)Nc2ccc3c(c2)N(C)C(=O)CS3)cc1`, the activation factor amounted to 1.28 and the activity change, negative = activation is -28.4% (inactive).

Consider `CC(C)N(C(=O)[C@H]1C[C@H](CC(=O)NC(C)(C)C)C(=O)N2CCc3c([nH]c4cc(-c5ccco5)ccc34)[C@]12C)C(C)C`, for which the activation factor worked out at 1.09 and the activity change, negative = activation was -9% (inactive).

In the case of `COc1cccc(CNC(=O)c2ccc(NC(=O)C3CCCO3)cc2)c1` (stereo not given), the activation factor stood at 0.932 and the activity change, negative = activation was 6.8% (inactive).
